This is part of a sample that, as a whole, favours compounds with a hit. Of some 83,000 tested, about 20% had one in any assay.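 Plates (96-well) were seeded with cells, treated with compound at one concentration, and incubated for 48 hours before percent growth was determined.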 Unmarked numbers belong to inactive results. Active and inactive are the calls of the source. Rule for the calls: active = growth percent below 10; inactive = the rest.

This test concerns HL-60(TB) leukemia. The test is described as follows: NCI-60 one-dose screen, 48 h (100 = growth as untreated, 0 = no growth, -100 = all killed). Conditions: 10 µM unless noted.
Regarding `Cc1ccccc1N1C(=O)c2cc(S(N)(=O)=O)c(Cl)cc2NC1C` (stereo not given), the growth was 87.9%.

With `CCN(CC)CCN1C(=O)c2c(c(C)c3c(oc4ccc(O)cc43)c2C)C1=O`, the growth is -6.29% (active).

Regarding `O=c1c2c3c(sc2n2c(-c4cn(-c5ccccc5)nc4-c4ccc(Cl)cc4)nnc2n1Cc1ccccc1)CCCC3`, the growth is 102%.

Take `N=C(N)c1ccc(-c2cc(Cl)cc(Cl)c2)cn1`: the growth is 98.1%.

For `CC(=O)Nc1ccc([I+]c2ccc([N+](=O)[O-])cc2)cc1`, the growth is 109%.

On to `CN1CC[C@@H](c2c(O)cc(O)c3c(=O)cc(-c4ccccc4Cl)oc23)[C@@H]1CO`, for which the growth was -28.6% (active).

For `C=C1c2nc3ccccc3n2C=C(c2cccc(Cl)c2)N1Cc1ccc(OC)cc1`, the growth is -25% (active).

On to `CCCCOc1nc2ccccc2cc1C1CNC(=O)c2ccccc2N1` (stereo not given), for which the growth was -8.72% (active).

As for `CCN1CCN(C(=O)[C@]23CCC(C)(C)C[C@@H]2C2=CC[C@@H]4[C@@]5(C)C/C(=C/c6cccnc6)C(=O)C(C)(C)[C@@H]5CC[C@@]4(C)[C@]2(C)CC3)CC1`, the growth is -37.3% (active).

Consider `CC(=O)N1c2ccccc2NC2=C(C(=O)NC2(C)C)C1c1ccco1` (stereo not given), for which the growth was 65.1%.

`Cc1nonc1-c1ccc2c(c1)OCO2`: the growth is 86.9%.

Regarding `O=C(Nc1cccc([N+](=O)[O-])c1)c1ccc(Cl)c(Cl)c1`, the growth is 87.8%.

For `O=C1Nc2ccccc2/C1=C/C(=N/c1nnc(-c2ccc(Cl)cc2)s1)c1ccccc1`, the growth is -31.8% (active).

`C[C@@H]1CC[C@@H]2[C@@H]1[C@H](OC(=O)c1ccc3ccccc3c1)[C@]1(C3CCCCC3)C[C@@H](OC(=O)CO)[C@@]2(C)O1`: the growth is 30.6%.

In the case of `CCNCCCCNCCCCNCCCCNCCCCNCC`, the growth is 127%.

Consider `CC(Br)C(Br)c1cc2c(cc1Br)OCO2` (stereo not given), for which the growth was 97%.

With `Cc1cc(C)c(-c2c(N)cc(Br)cc2Br)c(N)c1`, the growth was 21.1%.

In the case of `COc1ccc(-c2nc3ccc(C)cc3c3c2c(=O)n(C)c(=O)n3C)cc1OC`, the growth was 98.1%.

Regarding `O=C(N/N=C\c1ccc(-c2ccc(Br)cc2)o1)c1cc2oc(-c3cccc(C(F)(F)F)c3)cc2[nH]1`, the growth was 146%.

Take `Cc1ccc(-n2nc(C(C)(C)C)cc2NC(=O)NCc2cc(F)ccc2Oc2ccc3c(cnn3CCO)c2)cc1`: the growth is -1.84% (active).

In the case of `Cc1cc(N2CCN(CC(=O)Nc3ccc4c(ccn4C)c3)CC2)nc(N2CCCCCC2)n1`, the growth is 74.7%.

As to `O=C(CCCCCCN1CC(=O)N2[C@@H](C3CCCCC3)c3[nH]c4ccccc4c3C[C@H]2C1=O)NO`, the growth was 5.7% (active).

For `O=C(Nc1ccc(F)cc1)Nc1ccc(NC(=O)c2cc(Cl)nc3ccccc23)cc1`, the growth is 63.9%.

For the compound `COc1ccc2cc(-c3ccc(-c4ccc(C(=N)N)s4)s3)ccc2c1`, the growth is 36.5%.

`C#Cc1c(I)n(C2OC(CO[Si](C)(C)C(C)(C)C)C3OC(C)(C)OC32)c(=O)[nH]c1=O` (stereo not given): the growth is 20.1%.

As for `N#C/C(C(=O)c1ccccc1)=C1/C(=O)Nc2ccc(F)cc21`, the growth is 130%.

In the case of `Cc1ccc(S(=O)(=O)N2CCc3ccc(O)c4c3C2CCc2ccccc2-4)cc1` (stereo not given), the growth is 91.3%.

Consider `O=C(CCN1CCCCC1)c1ccc2ccccc2c1`, for which the growth was 112%.

Take `CN1CCN(Cc2ccc(NC(=O)c3cncc(C#Cc4cnc(N)c5cnccc45)c3)cc2C(F)(F)F)CC1`: the growth is -25% (active).

Turning to `OCCN1CCCN(CCCN2c3ccccc3Sc3ccc(C(F)(F)F)cc32)CC1`, the growth was 45%.

As for `COc1ccc2c(c1)c(-c1nc(-c3c[nH]c4c(Cl)nccc34)cs1)cn2C`, the growth was 108%.

In the case of `COc1cc(/C=C2/C=C(c3ccc(C(C)(C)C)cc3)N(CCc3ccc(S(N)(=O)=O)cc3)C2=O)cc(OC)c1OC`, the growth was 20.5%.

Take `C#Cc1cccc(Nc2ncnc3cc4c(cc23)OCCOCCOCCO4)c1`: the growth is 88.1%.

In the case of `O=NN(CCCl)C(=O)NCc1ccc(-c2ccc(CNC(=O)N(CCCl)N=O)cc2)cc1`, the growth is 88.6%.

On to `Cc1ccc(NC(=O)NC2CCCCC2)cc1`, for which the growth was 63.1%.

As to `CN1/C(=C\C=C\C2=[N+](C)c3ccccc3C2(C)C)C(C)(C)c2ccccc21`, the growth was -22.5% (active).

Regarding `CC[C@H](CO)Nc1nc(NCc2ccccc2)n2ncc(C(C)C)c2n1`, the growth was -38.2% (active).

Regarding `COc1cccc(-c2nc3cc(NC(=O)c4ccc(Cl)c(C#N)c4)ccc3o2)c1`, the growth is 100%.

In the case of `CC(C)(C)[Si](C)(C)OC1[C@@H](CNC(=O)NC(=O)NC(N)=O)O[C@@H](n2cnc3c(NC(=O)Nc4ccccc4)ncnc32)[C@H]1O[Si](C)(C)C(C)(C)C` (stereo not given in full), the growth was 86.3%.

Consider `COc1ccc(Cn2cc3c(c2)-c2oncc2CC3)cc1`, for which the growth was 24.5%.

Source of the values: PubChem BioAssay (NCI).
